The values that follow come from PubChem BioAssay AID588351 (The Scripps Research Institute Molecular Screening Center, 2011).

The campaign covered roughly 1,900 compounds. About 1,600 (84%) were called active.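 Rule for the calls: active = mean activation above a set limit taken from the primary screen (cut at about 8% in these data); inactive = the rest.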 So high a share suggests a set chosen from earlier hits. Only a sample is shown.

The nature of the test: FXN GAA850 promoter activators in reporter cells, confirmation, cell-based, luminescence, HEK293 lucGAA850, triplicate (AID 588351).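 Note: 0% = DMSO wells and 100% = 10 µM SAHA wells.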 To be noted: HEK293 lucGAA850 FXN promoter luciferase reporter, 24 h; at 6 µM; stronger effect = higher value; 100% = activation by SAHA. (In a reporter assay the amount or activity of a reporter protein is the signal.)
As to `COC(=O)[C@@]1(C)[C@H]2C(=O)N(Cc3ccccc3)C(=O)[C@H]2[C@H]2CN=C(SCC3CC3)N21`, the activation was 12.3% (active).
In the case of `CN(C(=O)c1cc2c(=O)n3ccccc3nc2s1)C1CCCCC1` it was 37.7% (active); in that of `COc1ccccc1C1=Nc2cccc3cccc(c23)N1`, 7.84% (active); in that of `CC(Sc1nc2c([nH]c3ccccc32)c(=O)n1C)c1ccccc1` (centres undefined), 16.1% (active).
In the case of `CN(C)CCNC(=O)c1ccc(Cl)c2cc3ccccc3nc12` it was 130% (active); in that of `Cn1c(=O)n(C)c2cc(S(=O)(=O)N3CCCc4ccccc43)ccc21`, 11.8% (active); in that of `COc1ccc(-c2csc(Cc3nc(O)cs3)n2)cc1`, -4.16% (inactive).
Take `Cc1cc(C)nc(S/C=C/C(=O)c2ccccc2)n1`: the activation was -19% (inactive).
Regarding `CC1(C(=O)N/N=C/c2cc3c(cc2Br)OCO3)CC1(Br)Br` (centres undefined), the activation was 15.3% (active).
Then `Oc1ccccc1-c1cc(-c2ccc(Cl)cc2)n[nH]1`, with 46.8% (active).
`CN(C)C(=S)N=c1ssc(=S)n1Cc1ccco1`: the activation was 32.8% (active).
`COc1ccc(NC(=O)CSc2nc(SC)ns2)c(OC)c1`: the activation is 40.6% (active).
For the molecule `Cc1noc(C)c1-c1ccc2ncnc(NC(C)c3ccco3)c2c1` (centres undefined), the activation was 20.1% (active).
In the case of `CCCCn1c(SCC(=O)NCCc2ccc(OC)c(OC)c2)nc2c1c(=O)n(C)c(=O)n2C` it was 8.75% (active); in that of `Cc1cc(OCc2cc(C(=O)NCc3cc(C(C)C)no3)no2)cc(C)c1Cl`, 30.7% (active); in that of `CC[C@]1(C(=O)OC)[C@H]2C(=O)N(Cc3ccccc3)C(=O)[C@H]2[C@H]2CN=C(SCc3ccc(C#N)cc3)N21`, 11% (active).
In the case of `O=C(NCCCn1ccnc1)c1cc(-c2ccccc2)on1` it was 127% (active); in that of `CC(C)(C)N1C(=O)[C@H]2[C@@H](c3ccc(Br)cc3)N3C(=O)N(c4cccc(Cl)c4)C(=O)[C@@]3(C)[C@H]2C1=O`, 6.82% (inactive).
In the case of `O=C(Nc1ccc2c(c1)OCCO2)c1cnccn1` it was 25.8% (active); in that of `N#CCSc1nc2ccccc2c(=O)n1-c1ccccc1`, 16.2% (active).
Turning to `Cc1ccc(-n2c(C)cc(/C=C(\C#N)C(=O)NCC3CCCO3)c2C)cc1` (centres undefined), the activation was 41.3% (active).
Then `Cc1nnc(Sc2nc3c(c(=O)[nH]c(=O)n3C)n2Cc2ccccc2)s1`, with 5.05% (inactive); and `Cc1cc(C)n2nc(CNS(=O)(=O)c3c(F)c(F)c(F)c(F)c3F)nc2n1`, with 20.7% (active); and `O=C(CC1NCCc2ccccc21)Nc1cccc(Cl)c1` (centres undefined), with 26.7% (active).
In the case of `CCCCNC(=O)N(O)C1N(/N=C/c2ccccc2O)C(=S)SC1(C)C` (centres undefined), the activation is 14.1% (active).
As to `CNc1nc(Nc2ccc(C)c(Cl)c2)nc(N)c1[N+](=O)[O-]`, the activation is 71% (active).
Then `CN1C(=O)/C(=C\c2cc(Br)cs2)c2ccccc21`, with 38.3% (active); and `Cc1ccc(NC(=O)c2sc3nc(N)c(C#N)cc3c2N)cc1`, with 27.4% (active); and `CCOC(=O)c1cc2c(=O)n3ccccc3nc2n(CC(C)C)c1=NC(=O)c1c(-c2c(F)cccc2Cl)noc1C`, with 3.22% (inactive).
For `CC[C@]1(C(=O)OC)[C@H]2C(=O)N(Cc3ccccc3)C(=O)[C@H]2[C@H]2CN=C(SCc3ccccc3)N21`, the activation was 6.5% (inactive).
Then `COCCn1c(=NC(=O)c2ccccc2[N+](=O)[O-])sc2cc(S(C)(=O)=O)ccc21`, with 23.4% (active); and `COC(=O)c1ccc(CSc2nc3ccccc3c(=O)n2-c2cccc(OC)c2)o1`, with 16.6% (active).
`CCCCc1ccc(NC(=S)N2CCCC(CO)C2)cc1` (centres undefined): the activation was 33.8% (active).
Then `O=c1oc2ccccc2cc1-c1csc(Nc2ccc(O)cc2)n1`, with 44.3% (active).
As for `O=[N+]([O-])c1ccc(C=Nc2ccc(Cl)cc2Cl)s1`, the activation is 17.7% (active).
As to `COc1ccc(-c2csc(Nc3ccc(O)cc3)n2)cc1`, the activation was 40.1% (active).
Regarding `CCCNC(=O)c1c(Cl)cnn1-c1ccc(C)cc1`, the activation is 31.2% (active).
On to `O=C(NCc1ccco1)c1ccc(Cn2c(=O)c3sccc3n(Cc3ccc(F)cc3)c2=O)cc1`, for which the activation was 6.19% (inactive).
In the case of `O=C1[C@H]2[C@@H](c3ccc(Cl)cc3)N3C(=O)N(c4cccc(F)c4)C(=O)[C@@]3(Cc3ccccc3)[C@H]2C(=O)N1C1CCCCC1` it was 11.2% (active).
